The results in this text go back to PubChem BioAssay (NCATS).

Molecules are shown by their SMILES. Several values for one entry are separate records, joined by “and”; a condition that tells them apart may be missing. Identical values can stand only once. Inconclusive results are not listed. Values without a mark were called inactive. Activity calls are given as the source filed them. Calls follow the shape of the dose curve; as a rule, active = well fitted cell-killing curve with a large enough effect; inconclusive = small, poorly fitted or top-dose-only effect; inactive = flat fitted curve, though single readings scatter. Where a SMILES comes first, the peptide text is derived from it.
% is scaled to controls: 0 for no effect and ±100 for the full control effect; potency is read from the fitted curve at half-maximal effect.

The experiment is described as follows: Cellular viability qHTS for adrenocortical cancer (ACC) cell line SW-13 (AID 1963989). Also: nearly all actives have a fitted effect of over 65% in size.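 As to activity (max response): cells grown in serum-free medium with ITS supplement.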 As to conditions: SW-13 ACC cells viability, CellTiter-Glo, 48 h; activity (max response): hits give low values. The source says: PI: Naris Nilubol, MD Surgical Oncology Program, National Cancer Institute (NCI) National Institute of Health (NIH), Bethesda, Maryland Adrenocortical cancer (ACC) is a rare malignancy with poor survival outcomes and few treatment options. Currently, mitotane is the only FDA-approved therapy for ACC. Although adjuvant radiation therapy is rarely utilized, it has the potential to improve survival in select cases. Through a quantitative high-throughput drug screen (qHTS), we identified auranofin (AF), a thioredoxin reductase (TXNRD) inhibitor, as a promising candidate drug. This study aims to evaluate whether AF can enhance the efficacy of radiation therapy in the treatment of ACC. Two human ACC cell lines, SW-13 and NCI-H295R, were screened using the National Center for Advancing Translational Sciences (NCATS) Pharmaceutical Collection (NPC) and the Mechanism Interrogation PlatE (MIPE) library (~4,991 compounds). CellTiter-Glo (Cat # G7570, Promega, Madison, WI) was utilized to measure cell viability. Described herein are the results of the corresponding viability assay.
PROTOCOL TABLE (as described by Inglese J, Shamu CE and Guy RK. 2007) SEQUENCE No. (e.g., 1, 2, 3, etc.); […] (e.g., Cells, Incubation, Reagent, etc.); VALUE; DESCRIPTION. 1; Cells; 5 uL; white, solid-bottom, 1536-well tissue-culture treated plates. 2; Time; overnight culture at 37C with 5% CO2. 3; Compounds and control; 23 nL; Kalypsis pin tool (Wako USA) equipped with a 1536-well pin head to transfer to the assay plates. 4; Time; 48 hours; 37C with 5% CO2. 5; Reagent; 4 uL; CellTiter-Glo luminescent substrate mix. 6; Time; 20 min at room temperature. 7; Detection; Luminescence; ViewLux plate reader NOTES (numbers refer to Sequence numbers above) 1. SW13 cells were harvested from a T175 flask and resuspended in ITS-supplemented DMEM serum-free medium at a concentration of 300 000 cells/mL. Then 5 uL of resuspended cells were dispensed into each well of white, solid-bottom, 1536-well tissue-culture-treated plates using a multidrop combi dispenser. The plates were covered with stainless steel gasket lids. 2-3. The plates were cultured overnight at 37C with 5% CO2. Twenty-three nL of compounds (eight selected concentrations from the NPC / MIPE) or positive control (10 mM stock of bortezomib) in DMSO was transferred to each well of the assay plate using a pin tool (Kalypsys, San Diego, CA, USA). The final concentration of the compounds in the 5 uL assay volume ranged from 0.5 nM to 46 uM. 4-6. After 48 hours of incubation at 37C and 5% CO2, 4 uL of CellTilter-Glo luminescent substrate mix (Promega, Madison, WI, USA) was added to each well. Then the plates were incubated for 20 minutes at room temperature. 7. After incubation, luminescence was measured using a ViewLux plate reader (PerkinElmer, Waltham, MA, USA) with a clear filter was used to measure the number of metabolically competent cells. To determine compound activity in the qHTS assay, the titration-response data for each sample was plotted and modeled by a four-parameter logistic fit yielding IC50 and efficacy (maximal response) values. […] REFERENCES: Inglese J, Shamu CE and Guy RK, Reporting data from high throughput screening of small molecule libraries, Nature Chemical Biology, 2007, 3(8): 438-441. doi.org/10.1038/nchembio0807-438.
`Clc1ccc(-c2nc3sccn3c2/C=N/OCc2ccc(Cl)c(Cl)c2)cc1`: the activity (max response) is 3.29%.

In the case of `O=C1NC(=O)/C(=C/c2cccc(C(F)(F)F)c2)S1`, the Potency is 25.1 µM (active).

As to `COc1ccc(-n2nc(C(N)=O)c3c2C(=O)N(c2ccc(N4CCCCC4=O)cc2)CC3)cc1`, the activity (max response) is -9.7%.

As for `CC(=O)N[C@@H](CO)C(=O)N[C@@H](CC(=O)O)C(=O)N[C@@H](CCCCN)C(=O)N1CCC[C@H]1C(=O)O` (Ac-SDKP-OH), the activity (max response) is 0.638%.

Regarding `C[n+]1cc2c3c(ccc2c2ccc4cc5c(cc4c21)OCO5)OCO3`, the Potency is 2.24 µM (active).

With `CNC(=O)c1cc(Oc2ccc(NC(=O)Nc3ccc(Cl)c(C(F)(F)F)c3)cc2)ccn1`, the Potency was 8.91 µM (active) and 11.6 µM (active).

Consider `CC(N[C@H]1CCCC[C@H]1NC(=O)c1ccc(Cl)cc1)c1cccc2ccccc12` (stereo not given in full), for which the Potency was 25.1 µM (active).

As to `CC(C)(C)c1cc(C(C)(C)C)c(NC(=O)c2c[nH]c3ccccc3c2=O)cc1O`, the Potency is 6.31 µM (active).

Turning to `CCC1NC(=O)c2cc(S(N)(=O)=O)c(Cl)cc2N1` (stereo not given), the activity (max response) was 11.8%.

As to `NC(=O)c1cccc2[nH]c(-c3ccc([C@H]4CCCN4)cc3F)nc12`, the activity (max response) is -3%.

Regarding `CNC(=O)c1ccc(N2C(=S)N(c3ccc(C#N)c(C(F)(F)F)c3)C(=O)C2(C)C)cc1F`, the activity (max response) is -1.24%.

For `C=CC(=O)N1CCc2ccc(-n3c(=O)ccc4cnc5ccc(-c6cnn(C)c6)cc5c43)cc21`, the Potency is 3.58 µM (active).

With `Cc1nc(-c2cccnc2)sc1C(=O)Nc1ccccc1-c1cn2c(CN3CCOCC3)csc2n1`, the activity (max response) is -5.59%.

For the molecule `O=[N+]([O-])c1cccc(S(=O)(=O)NCCNS(=O)(=O)c2cccc([N+](=O)[O-])c2)c1`, the activity (max response) is -5.4%.

`CCOC(=O)c1cnc2c(cnn2CC)c1NN=C(C)C`: the activity (max response) was 7.42%.

Consider `O=P(O)(O)OCC(O)CO` (stereo not given), for which the activity (max response) is 10.4%.

As for `CCC(c1ccc(O)cc1)C(CC)c1ccc(O)cc1` (stereo not given), the Potency was 17.8 µM (active).

For the molecule `NC(=O)NC1NC(=O)NC1=O` (stereo not given), the activity (max response) is 10.7%.

As to `COc1cc(C(=O)OC(COCCC(C)C)CN2CCOCC2)cc(OC)c1OC` (stereo not given), the activity (max response) is 9.82%.

Turning to `COc1cccc2c1CCCC2CCCN1CCN(C2CCCCC2)CC1` (stereo not given), the Potency was 22.4 µM (active).

`CN[C@@H]1[C@H](O[C@H]2[C@H](O[C@@H]3[C@@H](O)[C@H](O)[C@@H](N=C(N)N)[C@H](O)[C@H]3N=C(N)N)O[C@@H](C)[C@]2(O)C=O)O[C@@H](CO)[C@H](O)[C@H]1O`: the activity (max response) is 6.19%.

Consider `C[C@H]1O[C@@H](n2cc(F)c(=O)[nH]c2=O)[C@H](O)[C@@H]1O`, for which the activity (max response) is -3.76% and -5.78%.

Turning to `COc1cccc2c(NCc3ccccc3)nc(-n3c(N)nc4ccccc43)nc12`, the Potency was 3.16 µM (active).

With `COC1CCC(C(=O)c2ccc3nc4c(cc3c2)CCCO4)CC1` (stereo not given), the activity (max response) is 3.89%.

For `O=C(CCCc1ccc2cccnc2n1)NCc1cc(-c2ccc(F)c(C(F)(F)F)c2)no1`, the activity (max response) is 1.37%.

Consider `OC[C@H](Cc1ccccc1)Nc1nc(Oc2ccc3c(c2)CCC3)nc2c1ncn2Cc1ccc(-c2ccccc2)cc1`, for which the activity (max response) is -12.9%.

Regarding `CC(=O)CCC(=O)O`, the activity (max response) was 9%.

With `CCCCCCCCCCCCCCCCO`, the activity (max response) is 10.1%.

`CCCCOC(=O)CCCCCCCCC(=O)OCCCC`: the activity (max response) was 11.1%.

Regarding `O=C1NC(=O)/C(=C\c2ccc(-c3ccc(F)cc3)o2)S1`, the activity (max response) is 3.49%.

With `O=C(O)C1CCCN(CCC=C(c2ccccc2)c2ccccc2)C1` (stereo not given), the activity (max response) was -5.26%.

Regarding `CCNC(=O)c1noc(-c2cc(C(C)C)c(O)cc2O)c1-c1ccc(CN2CCOCC2)cc1`, the Potency is 0.0708 µM (active).

For `O=C(O)[C@H](Cc1c[nH]c2ccccc12)N1C(=O)c2ccccc2C1=O`, the activity (max response) is -15.6%.

Consider `OC(CCCN1CCCCC1)(c1ccccc1)c1ccccc1`, for which the activity (max response) is -5.81%.

Regarding `CCOC(=O)C1=C(N)Oc2ccc(Br)cc2C1C(C#N)C(=O)OCC` (stereo not given), the activity (max response) is -2.87%.

As for `O=C(CCCCCCC(=O)Nc1ccccc1)NO`, the Potency is 4.11 µM (active) and 3.16 µM (active).

In the case of `Fc1ccc(Cl)cc1-c1nc(Nc2ccncc2)c2nccnc2n1`, the activity (max response) was -19.5%.

As for `Cn1cc(-c2ccc3ncc(Cc4ccc5ncccc5c4)n3n2)cn1`, the activity (max response) was 2.95%.

In the case of `CN(C)CC(C)(C)CNc1nn2c(-c3ccccc3)nnc2cc1C1CCC1`, the activity (max response) was -3.73%.

Consider `NC(=O)C(=O)N/N=C/c1ccc([N+](=O)[O-])o1`, for which the activity (max response) was -15.1%.
